We go through nine molecules from PubChem BioAssay (EPA / NIEHS).

Each structure is given as a SMILES string. Records with an inconclusive call do not appear. Calls of active or inactive are those of the source. Rule for the calls, unless noted: active = hit-call score of the fitted dose curve at least 0.9, where 1 is the maximum; inactive = score below 0.9.

The target in assay [1] is Nuclear respiratory factor 1 (Homo sapiens) (UniProt Q16656). Kind of assay: ATG_NRF1_CIS: Attagene CIS-FACTORIAL HepG2 Assay for human Nuclear Respiratory Factor 1 (NRF1) Orphan Gene (AID 2282987). The conditions noted are these: HepG2 NRF1 cis-element reporter, Attagene multiplex; actives raise or lower the signal. The essentials:
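Reporter mRNA induction or loss in HepG2 cells after 24 h dosing; cis-regulated reporter constructs report endogenous transcription-factor activity. Quantified by RT-PCR/capillary electrophoresis fluorescence, DMSO-referenced.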

Assay [2] in a line: ATG_NFI_CIS: Attagene CIS-FACTORIAL HepG2 Assay for human Nuclear Factor I (NFI) (AID 2282989). The settings on record: HepG2 cis-regulatory reporter, NFI response element transcription; actives raise or lower the signal. The essentials: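 Transfected HepG2 liver cells, exposed 24 h, supplied total RNA for oligo(dT) reverse transcription and reporter-specific PCR. Labelled, HpaI-cut fragments were sized by capillary electrophoresis; DMSO set the baseline for bidirectional fitting.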

In assay [3] the target is Myc proto-oncogene protein (Homo sapiens) (UniProt P01106). As to the kind of experiment: ATG_Myc_CIS: Attagene CIS-FACTORIAL HepG2 Assay for human Myelocytomatosis (Myc) Proto-Oncogene Transcription Factor (AID 2282990). The conditions noted are these: HepG2, Attagene cis-reporter transcription factor activity; actives raise or lower the signal. The gist of the method: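 Transiently transfected HepG2 cells bearing cis-promoter reporter units for endogenous transcription factors; 24 h exposure. Reporter mRNA measured by RT-PCR, 6-FAM primer extension, HpaI cut and capillary electrophoresis; bidirectional fit relative to DMSO.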

A short description of assay [4]: ATG_NF_kB_CIS: Attagene CIS-FACTORIAL HepG2 Assay for human Nuclear Factor Kappa B (NF-kB) (AID 2282991). The conditions noted are these: HepG2 Attagene cis-factorial NF-kB reporter mRNA; actives raise or lower the signal. The essentials:
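DMSO served as negative control and baseline for bidirectional curve fitting. Transiently transfected HepG2 cells were dosed for 24 h, then reporter transcripts were measured by RT-PCR with capillary electrophoresis detection.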

Assay [5] in a line: ATG_NRF2_ARE_CIS: Attagene CIS-FACTORIAL HepG2 Assay for human Nuclear Factor Erythroid 2 Related Factor 2 (NFR2) response to Antioxidant Response Elements (ARE) (AID 2282992).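 For AC50: reporter mRNA level measured by RT-PCR and capillary electrophoresis fluorescence.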 The conditions noted are these: HepG2 Attagene ARE/NRF2 reporter, transcription factor activity; actives raise or lower the signal. The gist of the method:
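Endogenous transcription factor activity in human liver HepG2 cells is tracked via a cis-element-driven reporter within a multiplexed set. mRNA induction is read by RT-PCR and capillary electrophoresis after 24 h, with DMSO as baseline.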

Assay [6] can be described thus: ATG_Oct_MLP_CIS: Attagene CIS-FACTORIAL HepG2 Assay for human Octamer-Binding Transcription Factor (Oct) (AID 2282993). The settings on record: HepG2 Attagene cis-factorial Oct reporter, mRNA; actives raise or lower the signal. The gist of the method:
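Using HepG2 cells bearing transfected cis-reporter constructs, mRNA induction was read after 24 h by fluorescent RT-PCR and capillary electrophoresis, with DMSO defining baseline for gain- or loss-of-signal fits.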

Assay [7] concerns the target Cellular tumor antigen p53 (Homo sapiens) (UniProt P04637). As to the kind of experiment: ATG_p53_CIS: Attagene CIS-FACTORIAL HepG2 Assay for human p53 Transcription Factor (AID 2282994). The settings on record: HepG2 p53 cis-element reporter, Attagene mRNA; actives raise or lower the signal. The essentials: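 Steps: transfect HepG2 with multiplexed cis reporter constructs; dose chemicals 24 h; extract RNA, reverse-transcribe, PCR-amplify reporter sequences; FAM-label, HpaI-digest, resolve fragments by CE. Activity fitted both directions relative to DMSO.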

Assay [8] in a line: BSK_3C_TissueFactor: BioMAP Diversity Plus: 3C Assay for Tissue Factor Biomarker Activity (AID 2282997). The conditions noted are these: BioMAP 3C HUVEC, tissue factor biomarker readout; actives raise or lower the signal. The gist of the method:
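Tissue factor on primary human umbilical vein endothelium was read by ELISA 24 h after dosing, gain or loss relative to DMSO. Cytotoxicity ran alongside via SRB (0.1%, TCA-fixed, 560 nm).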

The nature of assay [9]: BSK_3C_uPAR: BioMAP Diversity Plus: 3C Assay for Urokinase-type plasminogen activator receptor (uPAR) Biomarker Activity (AID 2282998). The conditions noted are these: BioMAP 3C HUVEC, uPAR biomarker ELISA; actives raise or lower the signal. The essentials: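 In this endothelial cell-based assay, human umbilical vein primary cells were treated with chemicals and harvested at 24 h. uPAR was quantified using ELISA, with gains or losses fitted relative to DMSO controls.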

Assay [10] in a line: BSK_3C_VCAM1: BioMAP Diversity Plus: 3C Assay for Vascular cell adhesion molecule 1 (VCAM1) Biomarker Activity (AID 2282999). The settings on record: BioMAP 3C HUVEC, VCAM1 ELISA, cytokine-stimulated; actives raise or lower the signal. The essentials: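 HUVEC primary cells, 24 h compound exposure; VCAM-1 by ELISA; gain/loss of signal fitted bidirectionally vs DMSO baseline.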

The nature of assay [11]: BSK_4H_Eotaxin3: BioMAP Diversity Plus: 4H Assay for Eotaxin 3 Biomarker Activity (AID 2283000).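 For outcome: CCL26 protein level quantified by ELISA in parallel with SRB cytotoxicity check.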 The settings on record: primary human endothelial cells (HUVEC); actives raise or lower the signal. The essentials: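 Human umbilical vein endothelial cells (BSK_4H system) dosed with test chemical; Eotaxin-3 (CCL26) measured by ELISA 24 h after dosing. Bidirectional curve fitting relative to DMSO negative control as baseline.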

Assay [12] has as its target human Peroxisome Proliferator-activated Receptor alpha (PPARa), PPARA (gene 5465) (UniProt Q07869). As to the kind of experiment: ATG_PPARa_TRANS: Attagene TRANS-FACTORIAL HepG2 Assay for human Peroxisome Proliferator-activated Receptor alpha (PPARa) (AID 2283001; active = hit-call score of the fitted dose curve at least 0.9, where 1 is the maximum;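 for AC50: potency for gain of reporter signal over DMSO so agonist or activator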). The gist of the method:
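Transient HepG2 transfection, GAL4-UAS reporters, NR-Gal4 chimeras; 24 h compound exposure. Readout: reporter transcripts by RT-PCR, 6-FAM primer extension, HpaI digest, capillary electrophoresis. Positive direction vs DMSO baseline.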

Read-out in assay [13]: Intercellular Adhesion Molecule 1 (ICAM1), ICAM1 (gene 3383)
Kind of assay: BSK_3C_ICAM1: BioMAP Diversity Plus: 3C Assay for Intercellular Adhesion Molecule 1 (ICAM1) Biomarker Activity (AID 2283003). The settings on record: primary human endothelial cells (HUVEC); actives raise or lower the signal. The gist of the method:
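ELISA read-out of ICAM-1; HUVEC (primary human), 3C system, 24 h post-dosing; bidirectional fit vs DMSO baseline.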

Assay [14] in a line: BSK_3C_Proliferation: Cell Proliferation Assessment in the BioMAP Diversity Plus: 3C Assay (AID 2283006).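 For AC50: potency may reflect either rise or fall in cell number versus DMSO.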 The settings on record: primary human endothelial cells (HUVEC). The gist of the method: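 HUVEC, sub-confluent; 48 h chemical exposure; 10% TCA fix, 0.1% SRB stain, A560 total protein. Gain or loss of signal fitted both directions vs DMSO control.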
Assay [15] deals with Peroxisome proliferator-activated receptor gamma (Homo sapiens) (UniProt P37231). Kind of assay: ATG_PPARg_TRANS: Attagene TRANS-FACTORIAL HepG2 Assay for human Peroxisome Proliferator-activated Receptor-gamma (PPARg) (AID 2283007; active = hit-call score of the fitted dose curve at least 0.9, where 1 is the maximum). The gist of the method:
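Chimeric NR-Gal4 transactivation is measured in transiently transfected HepG2 cells by reporter mRNA induction at 24 h. Detection uses RT-PCR with fluorescent labelling and capillary electrophoresis; DMSO defines baseline.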

Assay [16] has as its target human Peroxisome Proliferator-activated Receptor delta (PPARd), PPARD (gene 5467) (UniProt Q03181). Kind of assay: ATG_PPARd_TRANS: Attagene TRANS-FACTORIAL HepG2 Assay for human Peroxisome Proliferator-activated Receptor delta (PPARd) (AID 2283002; active = hit-call score of the fitted dose curve at least 0.9, where 1 is the maximum). The gist of the method: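 HepG2 cells transiently transfected with GAL4-UAS multiplexed reporter units driven by exogenous chimeric NR-GAL4 proteins; 24 h compound exposure. Reporter mRNA measured by RT-PCR, 6-FAM primer extension, HpaI digestion and capillary electrophoresis; gain of signal fitted relative to DMSO.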

In assay [17] the target is human Retinoic Acid Receptor beta (RARb), RARB (gene 5915) (UniProt P10826). Kind of assay: ATG_RARb_TRANS: Attagene TRANS-FACTORIAL HepG2 Assay for human Retinoic Acid Receptor beta (AID 2283004; active = hit-call score of the fitted dose curve at least 0.9, where 1 is the maximum). The essentials: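 Induction of reporter mRNA from a chimeric RARb-Gal4 construct was measured by RT-PCR, FAM labelling, HpaI digestion and capillary electrophoresis. Measurements followed 24 h compound treatment of transiently transfected human HepG2 liver cells, with DMSO as baseline.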

For assay [18], the target named is Retinoic acid receptor alpha (Homo sapiens) (UniProt P10276). Kind of assay: ATG_RARa_TRANS: Attagene TRANS-FACTORIAL HepG2 Assay for human Retinoic Acid Receptor alpha (RARa) (AID 2283005; active = hit-call score of the fitted dose curve at least 0.9, where 1 is the maximum). The gist of the method:
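HepG2 transiently transfected with multiplex GAL4-UAS reporter units including a human RARa–GAL4 chimera; 24 h compound exposure. Reporter mRNA quantified by RT-PCR, 6-FAM labeling and capillary electrophoresis; gain of signal versus DMSO.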

Assay [19] deals with Nuclear receptor subfamily 1 group I member 2 (Homo sapiens) (UniProt O75469). Kind of assay: ATG_PXR_TRANS: Attagene TRANS-FACTORIAL HepG2 Assay for human Pregnane X Receptor (PXR) (AID 2283008; active = hit-call score of the fitted dose curve at least 0.9, where 1 is the maximum). The gist of the method:
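HepG2 transfected (FuGene 6) with GAL4-UAS reporter units + PXR-Gal4 chimera; dosed 24 h. Total RNA → oligo(dT) RT → PCR → 6-FAM primer extension → HpaI cut → CE. Gain-of-signal vs DMSO.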

Assay [20] has as its target human Retinoic Acid Receptor gamma (RARg), RARG (gene 5916) (UniProt P13631). Kind of assay: ATG_RARg_TRANS: Attagene TRANS-FACTORIAL HepG2 Assay for human Retinoic Acid Receptor gamma (RARg) (AID 2283009; active = hit-call score of the fitted dose curve at least 0.9, where 1 is the maximum). The gist of the method: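 Readout: reporter transcript levels via RT-PCR, 6-FAM primer-extension labelling, HpaI digestion and capillary electrophoresis. Cells: HepG2 carrying transfected RARg-GAL4 chimera plus UAS reporter set. Dosing 24 h; DMSO negative control.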

Broadly, the AC50 is the midpoint of the concentration-response curve, whichever way the signal moves.

Peroxisome proliferator-activated receptor gamma (Homo sapiens), sequence (P37231 whole entry, looked up, the tested form may be a part): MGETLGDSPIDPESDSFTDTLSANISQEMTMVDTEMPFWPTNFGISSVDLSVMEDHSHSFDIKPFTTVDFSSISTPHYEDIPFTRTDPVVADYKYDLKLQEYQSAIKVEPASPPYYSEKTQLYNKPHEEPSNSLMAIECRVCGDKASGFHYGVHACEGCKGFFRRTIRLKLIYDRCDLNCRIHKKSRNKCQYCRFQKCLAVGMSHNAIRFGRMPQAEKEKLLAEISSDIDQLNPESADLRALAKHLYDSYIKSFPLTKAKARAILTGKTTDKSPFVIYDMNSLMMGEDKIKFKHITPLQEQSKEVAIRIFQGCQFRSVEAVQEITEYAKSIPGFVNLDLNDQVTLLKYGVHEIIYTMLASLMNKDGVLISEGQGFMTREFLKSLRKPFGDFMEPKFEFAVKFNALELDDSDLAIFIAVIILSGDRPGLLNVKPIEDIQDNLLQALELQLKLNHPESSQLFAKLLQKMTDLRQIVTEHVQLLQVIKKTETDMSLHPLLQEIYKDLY
human Peroxisome Proliferator-activated Receptor alpha (PPARa), PPARA (gene 5465), sequence (Q07869 whole entry, looked up, the tested form may be a part): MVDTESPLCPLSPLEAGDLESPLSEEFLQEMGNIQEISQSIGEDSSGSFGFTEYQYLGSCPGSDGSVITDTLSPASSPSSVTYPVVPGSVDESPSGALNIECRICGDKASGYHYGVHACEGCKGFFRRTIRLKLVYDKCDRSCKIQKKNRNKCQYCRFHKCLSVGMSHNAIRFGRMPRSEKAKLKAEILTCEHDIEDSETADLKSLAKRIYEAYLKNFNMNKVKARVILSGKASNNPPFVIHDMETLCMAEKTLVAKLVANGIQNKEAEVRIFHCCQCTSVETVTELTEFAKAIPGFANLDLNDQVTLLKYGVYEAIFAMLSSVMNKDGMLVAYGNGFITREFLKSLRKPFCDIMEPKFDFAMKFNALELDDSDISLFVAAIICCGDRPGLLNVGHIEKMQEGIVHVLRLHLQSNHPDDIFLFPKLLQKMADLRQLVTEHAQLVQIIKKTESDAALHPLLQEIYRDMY
Nuclear respiratory factor 1 (Homo sapiens), sequence (Q16656 whole entry, looked up): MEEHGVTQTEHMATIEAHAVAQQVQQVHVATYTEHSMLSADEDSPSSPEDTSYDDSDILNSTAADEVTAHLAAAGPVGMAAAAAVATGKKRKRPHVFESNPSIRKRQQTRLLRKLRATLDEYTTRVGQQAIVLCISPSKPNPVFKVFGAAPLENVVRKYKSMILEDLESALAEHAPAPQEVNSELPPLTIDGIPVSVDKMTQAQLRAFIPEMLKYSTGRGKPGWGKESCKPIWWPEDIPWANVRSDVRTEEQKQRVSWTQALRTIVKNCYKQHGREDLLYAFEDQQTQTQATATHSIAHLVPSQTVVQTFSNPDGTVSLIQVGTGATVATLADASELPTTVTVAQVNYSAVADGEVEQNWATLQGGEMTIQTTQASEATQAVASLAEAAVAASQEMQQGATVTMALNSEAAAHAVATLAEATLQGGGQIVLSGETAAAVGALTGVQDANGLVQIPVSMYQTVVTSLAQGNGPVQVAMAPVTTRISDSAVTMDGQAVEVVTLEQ
Nuclear receptor subfamily 1 group I member 2 (Homo sapiens), sequence (O75469 whole entry, looked up, the tested form may be a part): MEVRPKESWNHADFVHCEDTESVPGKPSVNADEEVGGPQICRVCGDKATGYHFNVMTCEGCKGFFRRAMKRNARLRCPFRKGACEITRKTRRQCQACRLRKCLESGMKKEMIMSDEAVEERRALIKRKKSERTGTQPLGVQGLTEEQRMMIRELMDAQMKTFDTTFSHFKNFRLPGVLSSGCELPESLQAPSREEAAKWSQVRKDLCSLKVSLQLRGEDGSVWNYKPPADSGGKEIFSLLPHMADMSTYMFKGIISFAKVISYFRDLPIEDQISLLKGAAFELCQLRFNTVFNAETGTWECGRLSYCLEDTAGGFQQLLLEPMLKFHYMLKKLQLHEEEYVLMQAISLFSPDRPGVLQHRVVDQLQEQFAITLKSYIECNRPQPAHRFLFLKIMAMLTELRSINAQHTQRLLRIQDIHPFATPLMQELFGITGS
Myc proto-oncogene protein (Homo sapiens), sequence (P01106 whole entry, looked up): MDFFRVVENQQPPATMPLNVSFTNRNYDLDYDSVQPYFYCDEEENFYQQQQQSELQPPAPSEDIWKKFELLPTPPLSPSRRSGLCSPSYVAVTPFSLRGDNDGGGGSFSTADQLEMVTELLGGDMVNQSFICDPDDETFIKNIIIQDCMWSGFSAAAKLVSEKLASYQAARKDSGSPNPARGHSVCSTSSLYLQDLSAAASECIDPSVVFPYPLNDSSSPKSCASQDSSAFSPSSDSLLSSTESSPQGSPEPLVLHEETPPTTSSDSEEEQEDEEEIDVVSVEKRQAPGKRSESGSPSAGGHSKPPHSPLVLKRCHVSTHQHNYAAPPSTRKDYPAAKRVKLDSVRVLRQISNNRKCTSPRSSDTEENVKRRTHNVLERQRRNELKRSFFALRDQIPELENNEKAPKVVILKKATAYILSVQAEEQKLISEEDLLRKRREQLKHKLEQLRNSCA
human Peroxisome Proliferator-activated Receptor delta (PPARd), PPARD (gene 5467), sequence (Q03181 whole entry, looked up, the tested form may be a part): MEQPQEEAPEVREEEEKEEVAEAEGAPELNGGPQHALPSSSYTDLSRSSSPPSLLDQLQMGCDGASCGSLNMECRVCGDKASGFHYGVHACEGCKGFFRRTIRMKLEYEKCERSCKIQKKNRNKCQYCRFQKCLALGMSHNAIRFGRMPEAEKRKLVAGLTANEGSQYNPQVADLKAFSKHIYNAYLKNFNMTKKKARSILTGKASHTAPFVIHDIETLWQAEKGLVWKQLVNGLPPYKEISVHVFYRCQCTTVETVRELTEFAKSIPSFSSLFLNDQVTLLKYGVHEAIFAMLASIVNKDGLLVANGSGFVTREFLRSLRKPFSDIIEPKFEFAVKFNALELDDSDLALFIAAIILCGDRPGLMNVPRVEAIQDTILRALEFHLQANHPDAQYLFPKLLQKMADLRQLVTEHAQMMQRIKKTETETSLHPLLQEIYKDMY
human Retinoic Acid Receptor beta (RARb), RARB (gene 5915), sequence (P10826 whole entry, looked up, the tested form may be a part): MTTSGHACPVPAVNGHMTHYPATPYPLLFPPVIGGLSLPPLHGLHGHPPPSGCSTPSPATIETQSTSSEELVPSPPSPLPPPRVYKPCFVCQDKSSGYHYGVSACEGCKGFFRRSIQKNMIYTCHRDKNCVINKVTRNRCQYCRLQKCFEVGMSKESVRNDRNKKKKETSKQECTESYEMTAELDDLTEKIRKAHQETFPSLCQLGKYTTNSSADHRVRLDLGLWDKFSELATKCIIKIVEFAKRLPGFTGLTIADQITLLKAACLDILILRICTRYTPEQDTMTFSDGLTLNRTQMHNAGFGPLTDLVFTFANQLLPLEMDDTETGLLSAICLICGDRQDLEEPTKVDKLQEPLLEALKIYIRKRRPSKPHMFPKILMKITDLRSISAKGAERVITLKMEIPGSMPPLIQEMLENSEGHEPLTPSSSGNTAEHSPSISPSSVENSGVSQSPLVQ
Cellular tumor antigen p53 (Homo sapiens), sequence (P04637 whole entry, looked up, the tested form may be a part): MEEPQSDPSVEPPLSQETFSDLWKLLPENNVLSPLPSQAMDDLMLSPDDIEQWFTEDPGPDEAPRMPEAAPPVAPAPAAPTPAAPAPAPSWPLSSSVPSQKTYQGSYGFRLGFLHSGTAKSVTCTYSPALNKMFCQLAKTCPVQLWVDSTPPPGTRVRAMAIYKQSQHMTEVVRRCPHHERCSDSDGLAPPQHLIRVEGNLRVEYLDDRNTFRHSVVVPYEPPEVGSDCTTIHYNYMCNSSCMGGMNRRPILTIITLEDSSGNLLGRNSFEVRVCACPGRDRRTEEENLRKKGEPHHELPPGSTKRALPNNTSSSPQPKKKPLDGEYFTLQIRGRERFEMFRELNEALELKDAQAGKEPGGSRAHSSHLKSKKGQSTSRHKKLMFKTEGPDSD
Retinoic acid receptor alpha (Homo sapiens), sequence (P10276 whole entry, looked up, the tested form may be a part): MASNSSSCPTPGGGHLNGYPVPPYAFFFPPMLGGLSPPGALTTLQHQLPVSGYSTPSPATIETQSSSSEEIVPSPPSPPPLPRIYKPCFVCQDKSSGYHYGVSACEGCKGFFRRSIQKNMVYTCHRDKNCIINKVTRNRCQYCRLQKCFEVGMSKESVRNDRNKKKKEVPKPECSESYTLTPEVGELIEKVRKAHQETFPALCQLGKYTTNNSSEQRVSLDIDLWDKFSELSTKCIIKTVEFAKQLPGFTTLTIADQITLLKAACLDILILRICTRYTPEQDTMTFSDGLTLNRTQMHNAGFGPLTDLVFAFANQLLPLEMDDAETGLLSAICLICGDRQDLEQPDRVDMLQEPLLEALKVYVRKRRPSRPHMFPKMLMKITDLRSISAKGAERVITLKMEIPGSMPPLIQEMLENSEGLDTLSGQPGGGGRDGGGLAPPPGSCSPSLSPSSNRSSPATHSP
human Retinoic Acid Receptor gamma (RARg), RARG (gene 5916), sequence (P13631 whole entry, looked up, the tested form may be a part): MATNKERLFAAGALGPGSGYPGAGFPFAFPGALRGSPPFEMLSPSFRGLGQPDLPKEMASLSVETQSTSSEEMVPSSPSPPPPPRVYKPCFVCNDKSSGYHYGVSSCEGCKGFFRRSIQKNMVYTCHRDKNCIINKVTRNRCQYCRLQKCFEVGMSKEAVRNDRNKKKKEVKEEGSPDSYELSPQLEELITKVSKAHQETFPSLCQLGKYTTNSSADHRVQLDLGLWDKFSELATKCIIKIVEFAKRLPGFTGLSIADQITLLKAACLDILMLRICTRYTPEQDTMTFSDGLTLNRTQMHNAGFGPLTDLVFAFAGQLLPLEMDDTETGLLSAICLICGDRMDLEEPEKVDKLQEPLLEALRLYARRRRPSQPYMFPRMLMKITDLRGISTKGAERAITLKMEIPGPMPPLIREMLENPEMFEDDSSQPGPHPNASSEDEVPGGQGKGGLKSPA

As for `O=C(O)CCC(F)(F)C(F)(F)C(F)(F)F`, the result in [1], in [2], in assay [3], in assay [4], in assay [5] and in assay [6] was inactive. In addition, the call in assay [7], in assay [8], in [9], in [10], in assay [11] and in assay [12] was inactive. Moreover, the result in [13], in [14] and in assay [15] was inactive.

Take `O=C(F)C1(F)C(F)(F)C(F)(F)C(F)(F)C(F)(F)C1(F)F`: the result in assay [1], in assay [2], in assay [3], in assay [4], in assay [5] and in assay [6] was inactive. Further, the outcome in assay [7], in assay [8], in assay [9], in assay [10], in assay [11] and in assay [16] was inactive. Also, the result in assay [13], in assay [17], in [18], in assay [14] and in assay [15] was inactive.

For the molecule `Cc1cc(O)c(C(C)(C)C)cc1C(C)(C)C`, the call in assay [1], in [2], in assay [3], in [4], in [6] and in [7] was inactive. In addition, the result in [16], in assay [17], in [18], in assay [15] and in [20] was inactive. The AC50 is 11.1 µM (active) in assay [5]; 3.4 µM (active) in [8]; 3.82 µM (active) in [9]; 4.42 µM (active) in [10]; 4.12 µM (active) in assay [11]; 8.46 µM (active) in assay [13]. Further, the AC50 was 2.36 µM (active) in [14] and 3.47 µM (active) in assay [19].

For `CC(C)C(=O)OCc1ccccc1`, the call in assay [1], in [2], in assay [3], in [4], in assay [5] and in assay [6] was inactive. Moreover, the molecule was called inactive in [7] and in assay [12].

With `CCCCCCCCCCCCCCCCC`, the call in assay [1], in assay [2], in assay [3], in [4], in assay [5] and in assay [6] was inactive. Also, the result in assay [7], in [12] and in assay [16] was inactive.

For the molecule `O=C=Nc1cccc2c(N=C=O)cccc12`, the outcome in assay [1], in assay [2], in assay [3], in [4], in [5] and in assay [6] was inactive. Also, the molecule was classed as inactive in assay [7], in [8], in [9], in [10], in [11] and in [16]. In addition, the outcome in assay [13], in assay [17], in [14] and in assay [15] was inactive. Further, in [19], the AC50 was 0.628 µM (active).

Take `NC(=O)C(F)(F)C(F)(F)C(F)(F)C(F)(F)C(F)(F)C(F)(F)C(F)(F)F`: the call in [1], in assay [2], in assay [3], in [4], in assay [5] and in [6] was inactive. Moreover, the outcome in [7], in assay [8], in [9], in assay [10], in assay [11] and in assay [13] was inactive. In addition, the molecule was classed as inactive in assay [17], in assay [18], in assay [14], in [15], in assay [19] and in assay [20]. Further, in assay [12], the AC50 was 86.9 µM (active).

As for `COc1ccccc1C=O`, the outcome in [1], in assay [2], in [3], in assay [4], in assay [5] and in [6] was inactive. The molecule was called inactive in assay [7], in assay [12] and in assay [16].

For the molecule `CCCC(=O)OCC(COC(=O)CCC)OC(=O)CCC`, the call in assay [1], in [2], in assay [3], in assay [5] and in assay [6] was inactive. Moreover, the half-maximal activity concentration (AC50) was 44.7 µM (active) in assay [4] and 89.1 µM (active) in assay [7].
